Test [1] deals with Androgen receptor (Homo sapiens) (UniProt P10275). In words: qHTS assay for small molecule agonists of androgen receptor signaling (AID 588515; active = well fitted curve in the direction sought with a large enough effect in the signal ratio, with a control signal flat; the % refers to the signal ratio; also: % is scaled to controls: 0 for no effect and ±100 for the full control effect). Particulars: AR-UAS-bla HEK293, beta-lactamase ratio, agonist 16 h; stronger effect = higher value. An outline of the steps:
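EC50 and efficacy came from Hill fits of titrations (up to 92 uM) normalized to 30 nM R1881 as 100% and DMSO as 0%. Compound exposure was 16 h at 37 C on AR-UAS-bla HEK293 cells, with a 405/460/530 nm CCF4 fluorescence read.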
Background: Quantitative high-throughput screening tests each substance at several concentrations.

The target is the same in test [2]. In words: qHTS assay for small molecule antagonists of androgen receptor signaling (AID 588516; active = well fitted curve in the direction sought with a large enough effect in the signal ratio, with a control signal flat, not every such curve was filed as active; the % refers to the signal ratio; also: % is scaled to controls: 0 for no effect and ±100 for the full control effect). In outline:
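Antagonist-mode qHTS: inhibition of R1881 (10 nM)-driven beta-lactamase expression in GripTite HEK 293 cells is measured after 16 h; values are Hill-derived IC50s normalized between R1881 and DMSO wells.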

Test [3] has as its target Bile acid receptor (Homo sapiens) (UniProt Q96RI1). In words: qHTS assay for small molecule antagonists of farnesoid X receptor signaling (AID 588526). Also: % is scaled to controls: 0 for no effect and ±100 for the full control effect. An outline of the steps: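 Concentration-response titrations were fitted to the Hill equation for half-maximal inhibition and maximal response, with data normalised to 50 uM chenodeoxycholic acid and DMSO control wells. Cells: FXR-UAS-bla HEK293T, dialyzed FBS.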

Test [4] has the same target. In words: qHTS assay for small molecule agonists of farnesoid X receptor signaling (AID 588527).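 Also: series mostly up to about 77 µM; 0% = vehicle basal and 100% = reference agonist.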 Particulars: HEK293T FXR-UAS-bla, beta-lactamase ratio, 16 h; activation: stronger effect = higher value. An outline of the steps: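 Quantitative HTS used FXR-UAS-bla HEK293T cells with 16 h compound incubation at 37 C. EC50 values came from concentration-response curves normalized to chenodeoxycholic acid.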

The target in test [5] is Glucocorticoid receptor (Homo sapiens) (UniProt P04150). In words: qHTS assay for small molecule agonists of glucocorticoid receptor signaling (AID 588532; active = well fitted curve in the direction sought with a large enough effect in the signal ratio, with a control signal flat; the % refers to the signal ratio;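 also: 100% = dexamethasone at 0.1 µM and 0% = DMSO only wells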). Particulars: HeLa MMTV-bla, beta-lactamase ratio, agonist, 18 h; activation: stronger effect = higher value, percent of dexamethasone control, DMSO zero. An outline of the steps: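 Titration series, up to 92 uM, applied to GRE-bla HeLa cells for 18 h at 37 C. Detection by CCF4 FRET substrate after 2 h at RT.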

Test [6] in a line: qHTS assay for small molecule antagonists of peroxisome proliferator-activated receptor delta signaling (AID 588535; active = well fitted inhibition curve with a large enough effect in the signal ratio, with a control signal flat, not every such curve was filed as active; the % refers to the signal ratio;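 as to max response: cells co-treated with a PPAR-delta agonist as stimulator during compound exposure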). The settings on record: HEK293T PPARd-UAS-bla, beta-lactamase FRET ratio, 18 h; 460 nm channel. An outline of the steps: (§1)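 Reporter: UAS-bla under PPAR-delta response element, HEK293T host. Medium: 2% charcoal/dextran FBS. Dosing: titration, 18 hrs, 37 C. Detection: CCF4, 2 hrs RT, 405 ex/460 and 530 em.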

In test [7] the target is Peroxisome proliferator-activated receptor delta (Homo sapiens) (UniProt Q03181). The test is described as above. An outline of the steps: as §1
Test [8] in a line: qHTS assay for small molecule agonists of retinoid X receptor alpha signaling (AID 588544). The settings on record: HEK293T RXRa-UAS-bla, beta-lactamase reporter, 18 h; 530 nm emission.
Test [9] can be described thus: qHTS assay for small molecule activators of the human pregnane X receptor (PXR) signaling pathway (AID 720659; call rule not given here; also: 0% is about no effect).
The target of test [10] is Glucocorticoid receptor (Homo sapiens) (UniProt P04150). As to the kind of experiment: qHTS assay for small molecule antagonists of glucocorticoid receptor signaling (AID 588533; active = well fitted inhibition curve with a large enough effect in the signal ratio, with a control signal flat, not every such curve was filed as active; the % refers to the signal ratio;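 also: cells stimulated with 2 nM dexamethasone as agonist; % is scaled to controls: 0 for no effect and ±100 for the full control effect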). In outline:
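Antagonist-mode qHTS: compound titrations added to GRE-bla HeLa cells, then dexamethasone 2 nM final; 18 h, 37 C. CCF4 FRET fluorescence normalized to dexamethasone and DMSO; IC50 from Hill fit.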

Test [11] in a line: qHTS assay for small molecule agonists of the antioxidant response element (ARE) signaling pathway (AID 651741; active = well fitted activation curve with a large enough effect in the signal ratio; the % refers to the signal ratio; also: potency is read from the fitted curve at half-maximal effect; as to activation: % of control where 0% means no effect). An outline of the steps: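 Compounds in DMSO are pinned onto HepG2 ARE-bla cells (2,000/well) that were preincubated 5 h; plates stay 16 h at 37 C, then beta-lactamase activity is detected with LiveBLAzer B/G substrate by fluorescence.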
Test [12] is described as follows: qHTS assay for small molecule activators of the nuclear factor-kappa B (NF-kB) signaling pathway (AID 651749; active = well fitted activation curve with a large enough effect in the signal ratio; the % refers to the signal ratio; also: series mostly up to about 77 µM; % of control where 0% means no effect). Particulars: NF-kB-bla ME-180 cells, beta-lactamase FRET ratio, 16 h; activation: stronger effect = higher value. An outline of the steps: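 Screening used 2,000 ME-180 reporter cells per well exposed to pinned compound (23 nL) or DMSO; after 16 hr at 37C, beta-lactamase expression under NF-kB control was assessed through FRET.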

The target in test [13] is Cytochrome P450 3A4 (Homo sapiens) (UniProt P08684). As to the kind of experiment: qHTS Assay for Inhibitors and Substrates of Cytochrome P450 3A4 (AID 884; active = well fitted curve in the direction sought with a large enough effect; an effect the other way counts as inactive or inconclusive; also: potency is read from the fitted curve at half-maximal effect; nearly all actives have a fitted effect of over 50% in size). An outline of the steps:
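20 nM human CYP3A4 with 25 uM Luciferin-PPXE (at KM) in 200 mM KPO4, preincubated 10 min with compound; NADPH regeneration started a 60 min RT reaction. Luciferin detected by luminescence, normalized to 57 uM ketoconazole as full inhibition.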

Test [14] has the same target. As to the kind of experiment: qHTS Assay for Activators of Cytochrome P450 3A4 (AID 885; active = well fitted curve in the direction sought with a large enough effect; an effect the other way counts as inactive or inconclusive; also: nearly all actives have a fitted effect of over 65% in size). An outline of the steps:
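Quantitative HTS format: compounds preincubated with 20nM human CYP3A4 and Luciferin-PPXE substrate at KM, reaction started by NADPH regeneration, stopped after 60 min, luciferase luminescence read 20 min later.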

In test [15] the target is DNA dC->dU-editing enzyme APOBEC-3G (Homo sapiens) (UniProt Q9HC16). In words: qHTS for inhibitors of Vif-A3G interactions: Validation (AID 588379; active = well fitted curve in the direction sought with a large enough effect; an effect the other way counts as inactive or inconclusive; also: 0% is about no effect). An outline of the steps:
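HeLa cells stably expressing Vif and A3G-eYFP, 700 cells/well, incubated overnight at 37 deg C, then exposed to compound overnight at 37 deg C. Inhibition of Vif-mediated degradation read as increased yellow fluorescence (Ex 488/Em 500-530) by laser-scanning cytometry.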

Test [16] addresses Mitogen-activated protein kinase 10 (Mus musculus) (UniProt Q61831). As to the kind of experiment: JNK3 AlphaScreen Assay (AID 530; active = well fitted curve in either direction with a large enough effect, not every such curve was filed as active). An outline of the steps: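 Inhibitors reduce antibody binding to phosphorylated biotin-cJun, lowering AlphaScreen luminescence. Lysates from HepG2 cells pre-activated by IL-1beta plus TNF-alpha supplied JNK3; compounds were titrated.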

Values joined by “and” are separate entries in the source; they are usually repeats but may differ in a detail not shown here. Equal values may be shown once. Inconclusive results are not listed. Active and inactive are the calls of the source. Unless noted, calls follow the shape of the full dose curve.

Sequence of Cytochrome P450 3A4 (Homo sapiens) (P08684 whole entry, looked up): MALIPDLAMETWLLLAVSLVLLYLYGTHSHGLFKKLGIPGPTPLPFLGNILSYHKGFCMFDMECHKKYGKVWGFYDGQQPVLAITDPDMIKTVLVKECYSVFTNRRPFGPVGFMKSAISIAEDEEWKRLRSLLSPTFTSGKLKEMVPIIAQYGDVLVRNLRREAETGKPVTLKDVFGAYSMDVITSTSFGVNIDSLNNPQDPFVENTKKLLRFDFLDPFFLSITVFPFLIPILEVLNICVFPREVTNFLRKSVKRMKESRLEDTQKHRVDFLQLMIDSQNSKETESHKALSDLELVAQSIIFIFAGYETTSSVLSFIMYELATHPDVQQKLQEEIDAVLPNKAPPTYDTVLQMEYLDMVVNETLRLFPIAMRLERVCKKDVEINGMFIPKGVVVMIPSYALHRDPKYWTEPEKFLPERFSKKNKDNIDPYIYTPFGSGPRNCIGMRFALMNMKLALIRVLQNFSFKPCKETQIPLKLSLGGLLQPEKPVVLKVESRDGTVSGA
Sequence of DNA dC->dU-editing enzyme APOBEC-3G (Homo sapiens) (Q9HC16 whole entry, looked up): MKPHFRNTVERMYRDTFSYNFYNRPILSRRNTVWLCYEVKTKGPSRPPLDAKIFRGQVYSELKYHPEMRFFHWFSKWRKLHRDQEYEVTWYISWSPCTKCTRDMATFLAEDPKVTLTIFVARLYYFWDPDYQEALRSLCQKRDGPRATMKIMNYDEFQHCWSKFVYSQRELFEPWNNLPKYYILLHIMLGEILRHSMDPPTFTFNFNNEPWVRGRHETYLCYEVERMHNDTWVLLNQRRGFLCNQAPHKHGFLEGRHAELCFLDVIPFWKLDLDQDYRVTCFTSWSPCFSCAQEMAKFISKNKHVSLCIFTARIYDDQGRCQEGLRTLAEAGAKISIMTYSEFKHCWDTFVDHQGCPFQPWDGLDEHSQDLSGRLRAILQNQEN
Sequence of Glucocorticoid receptor (Homo sapiens) (P04150 whole entry, looked up): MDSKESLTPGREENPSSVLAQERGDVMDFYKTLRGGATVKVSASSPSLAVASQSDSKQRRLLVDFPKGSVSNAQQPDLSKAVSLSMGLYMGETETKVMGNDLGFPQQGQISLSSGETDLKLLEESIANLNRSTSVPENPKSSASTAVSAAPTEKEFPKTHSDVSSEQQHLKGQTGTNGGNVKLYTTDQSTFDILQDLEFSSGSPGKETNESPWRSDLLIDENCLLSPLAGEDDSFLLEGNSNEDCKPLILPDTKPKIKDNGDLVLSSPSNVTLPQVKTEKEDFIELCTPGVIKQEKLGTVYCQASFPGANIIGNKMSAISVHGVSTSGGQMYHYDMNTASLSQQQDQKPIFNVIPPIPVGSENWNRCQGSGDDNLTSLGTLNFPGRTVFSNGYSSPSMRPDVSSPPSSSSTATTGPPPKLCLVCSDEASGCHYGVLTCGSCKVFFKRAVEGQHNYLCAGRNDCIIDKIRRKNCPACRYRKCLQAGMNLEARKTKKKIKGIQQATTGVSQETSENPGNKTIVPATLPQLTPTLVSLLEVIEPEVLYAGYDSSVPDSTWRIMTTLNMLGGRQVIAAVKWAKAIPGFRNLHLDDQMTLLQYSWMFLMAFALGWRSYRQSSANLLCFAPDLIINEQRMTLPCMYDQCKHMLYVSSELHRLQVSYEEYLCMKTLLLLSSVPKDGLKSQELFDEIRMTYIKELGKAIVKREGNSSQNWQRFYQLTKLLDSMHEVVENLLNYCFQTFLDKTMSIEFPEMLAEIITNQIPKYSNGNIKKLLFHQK
Sequence of Androgen receptor (Homo sapiens) (P10275 whole entry, looked up): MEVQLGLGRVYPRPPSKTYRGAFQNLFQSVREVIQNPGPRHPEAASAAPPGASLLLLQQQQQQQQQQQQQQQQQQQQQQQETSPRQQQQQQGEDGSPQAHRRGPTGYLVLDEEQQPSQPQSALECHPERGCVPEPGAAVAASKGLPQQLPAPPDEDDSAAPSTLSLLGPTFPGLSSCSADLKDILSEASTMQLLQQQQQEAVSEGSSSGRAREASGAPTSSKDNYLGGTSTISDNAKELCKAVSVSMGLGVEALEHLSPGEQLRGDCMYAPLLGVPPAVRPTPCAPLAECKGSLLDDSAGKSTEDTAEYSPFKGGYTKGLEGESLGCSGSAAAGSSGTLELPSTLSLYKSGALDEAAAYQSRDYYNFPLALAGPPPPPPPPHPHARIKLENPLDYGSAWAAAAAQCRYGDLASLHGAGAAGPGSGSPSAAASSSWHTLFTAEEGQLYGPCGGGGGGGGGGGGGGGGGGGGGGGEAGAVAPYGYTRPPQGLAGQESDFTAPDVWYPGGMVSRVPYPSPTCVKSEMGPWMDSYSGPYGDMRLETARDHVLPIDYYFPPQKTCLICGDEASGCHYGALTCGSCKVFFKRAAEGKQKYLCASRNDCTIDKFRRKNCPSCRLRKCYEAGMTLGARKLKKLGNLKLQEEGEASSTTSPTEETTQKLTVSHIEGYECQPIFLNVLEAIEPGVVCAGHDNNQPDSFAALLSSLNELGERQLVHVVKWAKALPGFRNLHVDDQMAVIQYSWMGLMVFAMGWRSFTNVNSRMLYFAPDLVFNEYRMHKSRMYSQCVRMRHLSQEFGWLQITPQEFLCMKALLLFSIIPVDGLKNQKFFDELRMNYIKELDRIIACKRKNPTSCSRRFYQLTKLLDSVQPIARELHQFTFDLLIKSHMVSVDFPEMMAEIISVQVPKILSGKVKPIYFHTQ
Sequence of Peroxisome proliferator-activated receptor delta (Homo sapiens) (Q03181 whole entry, looked up): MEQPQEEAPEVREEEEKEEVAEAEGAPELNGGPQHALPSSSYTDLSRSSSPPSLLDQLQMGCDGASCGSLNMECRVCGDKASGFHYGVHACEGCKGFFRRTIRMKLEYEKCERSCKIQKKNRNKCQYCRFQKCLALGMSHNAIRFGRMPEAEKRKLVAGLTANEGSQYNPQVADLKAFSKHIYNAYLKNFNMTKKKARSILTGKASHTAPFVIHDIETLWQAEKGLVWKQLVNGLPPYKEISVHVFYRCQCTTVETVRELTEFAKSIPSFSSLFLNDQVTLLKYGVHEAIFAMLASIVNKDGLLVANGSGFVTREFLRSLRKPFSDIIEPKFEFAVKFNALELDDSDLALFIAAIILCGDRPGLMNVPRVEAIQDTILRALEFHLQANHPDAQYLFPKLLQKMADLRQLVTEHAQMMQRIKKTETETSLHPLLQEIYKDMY
Sequence of Bile acid receptor (Homo sapiens) (Q96RI1 whole entry, looked up): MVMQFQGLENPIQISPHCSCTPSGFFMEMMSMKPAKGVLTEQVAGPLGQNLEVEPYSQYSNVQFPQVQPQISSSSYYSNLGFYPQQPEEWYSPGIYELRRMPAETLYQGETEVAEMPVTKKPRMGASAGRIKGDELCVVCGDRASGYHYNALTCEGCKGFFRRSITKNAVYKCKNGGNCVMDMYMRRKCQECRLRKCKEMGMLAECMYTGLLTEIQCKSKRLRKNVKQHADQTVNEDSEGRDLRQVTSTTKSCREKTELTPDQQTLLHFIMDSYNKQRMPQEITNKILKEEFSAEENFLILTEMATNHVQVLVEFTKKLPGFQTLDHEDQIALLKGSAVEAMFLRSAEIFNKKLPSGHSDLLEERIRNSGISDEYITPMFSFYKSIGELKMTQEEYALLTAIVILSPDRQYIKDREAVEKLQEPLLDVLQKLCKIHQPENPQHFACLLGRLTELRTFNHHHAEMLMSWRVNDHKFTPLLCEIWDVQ

For the compound `O=[As](O)(O)O`, the values for the activation in [1], in test [4] and in [5] were -0.986% (inactive), -0.515% (inactive) and -5.56% (inactive), respectively. In addition, the Potency result in test [2], in test [3] and in test [7] was “inactive” throughout. Also, the values for the max response in test [6] and in test [8] were 6.63% and -18.2%, respectively. In test [9], the call was inactive.

For `C=CC(=O)NCO`, the activation in [1] is -1.79% (inactive) and 14.2% (inactive); in test [4], 0.901% (inactive) and -4.9% (inactive); in test [5], -0.576% (inactive) and 6.11% (inactive); in [12], 0.439% (inactive) and -0.866% (inactive). Besides, the Potency result in test [2], in [3] and in test [10] was “inactive” in each case. For the same compound, the max response in [6] is 1.4%; in test [8], -12.6% and -9.15%. Moreover, in test [11], the Potency was 501 µM (active). In test [9], the compound was classed as inactive.

In the case of `CCOP(=O)(OCC)SCSC(C)(C)C`, the values for the activation in test [1], in test [5] and in [12] were 3.02% (inactive), -2.2% (inactive) and -3.03% (inactive), respectively. The Potency result in test [2] and in test [3] was “inactive” throughout. Besides, the figures for the max response in test [6] and in test [8] were 5.82% and 4.09%, respectively. The compound was called inactive in test [9].

As for `CCCCN(CC)C(=O)SCCC`, the activation is 8.69% (inactive) in [1], 3.83% (inactive) in [4], 4.14% (inactive) in test [5] and -0.995% (inactive) in [12]. The Potency entry in test [3], in [10] and in test [7] was “inactive” each time. Besides, the max response in test [6] is 5.34%; in test [8] it was -10.1%. Also, the compound was called inactive in test [9].

With `c1cc2c(cc1[C@H]1OC[C@@H]3[C@H]1CO[C@H]3c1ccc3c(c1)OCO3)OCO2`, the Potency in test [13] is 0.794 µM (active). Also, in test [14], the Potency entry is “inactive”. Further, in test [15], the call was inactive.

`C/C(=N\C(N)=O)N(C)Cc1ccc(Cl)nc1`: the activation is -2.44% (inactive) in test [1], 2.77% (inactive) in [4], -1.3% (inactive) in test [5] and -1.01% (inactive) in test [12]. Also, the Potency result in [2] and in test [3] was “inactive” each time. The max response was 39.3% in test [6] and -8.24% in test [8]. Further, the compound was classed as inactive in test [9].

As to `COc1cc2c(cc1OC)-c1c(O)c(OC)cc3c1[C@H](C2)N(C)CC3`, in test [13], the Potency was 7.94 µM (active). In addition, the Potency entry in test [14] was “inactive”. Further, in test [15], the compound was classed as inactive.

Take `CCOP(=O)(OCC)SCSCC`: the activation in [1] is 6.75% (inactive); in test [4], -0.362% (inactive); in test [12] it was -2% (inactive). The Potency result in [2], in test [3], in test [10], in test [7] and in [11] was “inactive” each time. In addition, the max response in test [6] is -57%.

`C[C@@H]1O[C@H](O[C@H]2C[C@@H](O)[C@]3(CO)[C@H]4[C@H](O)C[C@]5(C)[C@@H](C6=CC(=O)OC6)CC[C@@]5(O)[C@H]4CC[C@]3(O)C2)[C@@H](O)[C@H](O)[C@H]1O`: the result in test [16] was inactive.

For the compound `CN(C)C1C(=O)C(C(N)=O)=C(O)[C@@]2(O)C(=O)C3=C(O)c4c(O)cccc4[C@@](C)(O)C3[C@H](O)C12` (some centres not stated), the result in test [15] was inactive.

Take `CC(C)[C@]1(NC(=O)[C@@H]2C=C3c4cccc5[nH]cc(c45)C[C@H]3N(C)C2)O[C@@]2(O)C3CCCN3C(=O)[C@H](Cc3ccccc3)N2C1=O` (some centres not stated): the Potency in test [13] was 1 µM (active). Also, the Potency result in test [14] is “inactive”. For the same compound, the compound was called inactive in [15].

These data come from PubChem BioAssay (NCATS).
